Among the test systems are NCI-H23 lung; NCI-H226 lung; NCI-H322M lung; HOP-62 NSCLC; NCI-H460 lung; A549/ATCC NSCLC; 786-0 renal; COLO 205 colon; DU-145 prostate; K-562 leukemia; MALME-3M melanoma; MDA-MB-231 breast; RXF 393 renal; SF-268 CNS; SF-295 CNS; SF-539 CNS; UACC-257 melanoma; M14 melanoma.
Common to all, as to experiment: NCI-60 one-dose screen, 48 h (100 = growth as untreated, 0 = no growth, -100 = all killed)
Common to all, as to conditions: 10 µM unless noted

Compounds without any hit were thinned out: in the full panel of roughly 83,000, 20% have a hit.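 Assay: single dose, 48 h. Readout: percent growth (0 = no net growth; negative = cell death). Active: <10.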 Values without a mark were called inactive. Calls of active or inactive are those of the source.

Consider `COc1cc(-c2nn(-c3ccc(NC(=O)c4ccc(Cl)c(C(F)(F)F)c4)cc3)cc2-c2ccncc2)ccc1Cl`, for which the growth with NCI-H23 lung was 18.7%; with NCI-H226 lung, 55.5%; in the experiment on NCI-H322M lung, 55.9%; with HOP-62 NSCLC, 5.59% (active); with NCI-H460 lung, 11.9%; with A549/ATCC NSCLC, 29%. Further, the growth in the experiment on 786-0 renal was -84.5% (active); with COLO 205 colon it was -22.4% (active); in the experiment on DU-145 prostate it was 45.2%; in the experiment on K-562 leukemia it was 8.48% (active); in the experiment on MALME-3M melanoma, 14.9%; in the experiment with MDA-MB-231 breast it was 3.94% (active). For the same compound, the growth in the experiment with RXF 393 renal is -56.3% (active); in the experiment on SF-268 CNS, 43.8%; in the experiment on SF-295 CNS it was -33.2% (active); in the experiment on SF-539 CNS it was 13%; in the experiment with UACC-257 melanoma, 54.2%; with M14 melanoma it was -44.3% (active).
For `Cc1ccccc1-n1c(C)nc2cc(NC(=O)c3ccc(Cl)cc3)ccc2c1=O`, the growth in the experiment on NCI-H23 lung was 64.3%; with NCI-H226 lung, 88.8%; in the experiment with NCI-H322M lung, 94.2%; in the experiment with HOP-62 NSCLC, 97.4%; in the experiment with NCI-H460 lung, 72.4%; with A549/ATCC NSCLC, 72.2%. In addition, the growth in the experiment with 786-0 renal is 67.6%; with COLO 205 colon it was 119%; in the experiment with DU-145 prostate, 87.6%; with K-562 leukemia, 55.8%; in the experiment on MALME-3M melanoma, 53.5%; in the experiment with MDA-MB-231 breast, 58.4%. The growth is 77.7% in the experiment with RXF 393 renal; 77.8% in the experiment with SF-268 CNS; 59.7% in the experiment on SF-295 CNS; 58.2% in the experiment on SF-539 CNS; 59.7% with UACC-257 melanoma; 68.7% with M14 melanoma.
Regarding `N#Cc1c2ncccc2c2nnc3cc(Cl)c(Cl)cc3n12`, the growth in the experiment on NCI-H23 lung was 88.6%; with NCI-H226 lung, 104%; in the experiment with NCI-H322M lung, 100%; with HOP-62 NSCLC, 82.7%; with NCI-H460 lung, 100%; with A549/ATCC NSCLC, 107%. In addition, the growth in the experiment with 786-0 renal is 108%; in the experiment with COLO 205 colon, 113%; in the experiment with DU-145 prostate, 89.2%; in the experiment with K-562 leukemia, 91%; in the experiment with MALME-3M melanoma, 79.6%; in the experiment with MDA-MB-231 breast, 67%. The growth with RXF 393 renal is 116%; with SF-268 CNS, 90.6%; in the experiment on SF-295 CNS, 105%; with SF-539 CNS, 97.1%; in the experiment on UACC-257 melanoma, 95.3%; in the experiment on M14 melanoma it was 100%.
Turning to `CC(O)c1cc[cH-]c1.[Fe+2].c1cc[cH-]c1` (centres undefined), the growth in the experiment with NCI-H23 lung is 102%; in the experiment on NCI-H226 lung, 91.2%; in the experiment with NCI-H322M lung, 92.6%; in the experiment with HOP-62 NSCLC, 99.4%; in the experiment with NCI-H460 lung it was 114%; in the experiment on A549/ATCC NSCLC, 101%. Further, the growth is 97.2% with 786-0 renal; 108% in the experiment with COLO 205 colon; 108% in the experiment on DU-145 prostate; 102% in the experiment on K-562 leukemia; 102% with MALME-3M melanoma; 110% with MDA-MB-231 breast. The growth with RXF 393 renal is 95.6%; in the experiment on SF-268 CNS, 108%; in the experiment with SF-295 CNS it was 98.8%; with SF-539 CNS, 97%; in the experiment with UACC-257 melanoma, 96.9%; in the experiment on M14 melanoma it was 95.6%.
As to `O=c1c2c(c3ccccc3n1-c1ccccc1)NC(=S)NC2c1ccc(Cl)cc1` (centres undefined), the growth in the experiment with NCI-H23 lung was 26.7%; in the experiment with NCI-H226 lung it was 65%; in the experiment on NCI-H322M lung, 45.1%; in the experiment on HOP-62 NSCLC, 29.3%; in the experiment with NCI-H460 lung it was 2.25% (active); in the experiment with A549/ATCC NSCLC it was 31.7%. Further, the growth in the experiment on 786-0 renal is 18.6%; in the experiment on COLO 205 colon, 67.2%; in the experiment on DU-145 prostate, 47.2%; with K-562 leukemia, 43.1%; in the experiment with MALME-3M melanoma it was 39.2%; in the experiment with MDA-MB-231 breast, 50.5%. Further, the growth is 46.3% in the experiment with RXF 393 renal; 43.5% in the experiment on SF-268 CNS; 25.9% in the experiment on SF-295 CNS; 21.2% in the experiment with SF-539 CNS; 44.1% in the experiment with UACC-257 melanoma; 29.1% with M14 melanoma.
Turning to `C/C=C/C/C=C/[C@H](C)C[C@H](O)[C@@H]1C[C@@H]2O[C@H]2/C=C/[C@H](O)[C@@H](O)/C=C/C[C@H](C)CC(=O)O1`, the growth with NCI-H23 lung is 83%; with NCI-H226 lung, 87%; with NCI-H322M lung it was 88.9%; in the experiment with HOP-62 NSCLC it was 89.6%; with NCI-H460 lung, 62.8%; in the experiment on A549/ATCC NSCLC it was 71.8%. Besides, the growth was 83.3% with 786-0 renal; 109% with COLO 205 colon; 90.7% in the experiment with DU-145 prostate; 65.8% in the experiment on K-562 leukemia; 103% in the experiment on MALME-3M melanoma; 90% with MDA-MB-231 breast. In addition, the growth in the experiment with RXF 393 renal was 117%; in the experiment with SF-268 CNS, 85.8%; in the experiment with SF-295 CNS, 84.5%; in the experiment on SF-539 CNS it was 85.2%; in the experiment on UACC-257 melanoma, 110%; with M14 melanoma, 81.5%.
Consider `CCCCCCCCCC[N+](C)(C)N`, for which the growth is 104% in the experiment on NCI-H23 lung; 92.3% in the experiment with NCI-H226 lung; 97.7% in the experiment with NCI-H322M lung; 95.8% with HOP-62 NSCLC; 111% in the experiment with NCI-H460 lung; 97.6% with A549/ATCC NSCLC. Also, the growth in the experiment on 786-0 renal was 81.9%; in the experiment with COLO 205 colon, 100%; in the experiment with DU-145 prostate, 111%; in the experiment on K-562 leukemia it was 71.6%; with MALME-3M melanoma, 95%; in the experiment on MDA-MB-231 breast, 101%. Further, the growth in the experiment with RXF 393 renal was 81.8%; in the experiment on SF-268 CNS, 98.6%; with SF-295 CNS it was 98.4%; in the experiment with SF-539 CNS, 89.1%; in the experiment with UACC-257 melanoma, 94.7%; with M14 melanoma, 105%.
For the compound `COC(=O)C(N)CC(C)C` (centres undefined), the growth is 107% in the experiment on NCI-H23 lung; 97.1% in the experiment on NCI-H226 lung; 106% in the experiment on NCI-H322M lung; 110% in the experiment on HOP-62 NSCLC; 108% in the experiment with NCI-H460 lung; 103% in the experiment with A549/ATCC NSCLC. Also, the growth was 96.7% in the experiment with 786-0 renal; 114% with COLO 205 colon; 101% in the experiment with DU-145 prostate; 88.8% with K-562 leukemia; 95.2% in the experiment with MALME-3M melanoma; -50.4% (active) with MDA-MB-231 breast. Also, the growth in the experiment with RXF 393 renal was 98.2%; in the experiment with SF-268 CNS, 96.8%; with SF-295 CNS it was 109%; in the experiment on SF-539 CNS, 112%; with UACC-257 melanoma, 102%; with M14 melanoma, 92.6%.

The values above are taken from PubChem BioAssay (NCI).
